36 compounds from the supplement of paper PMC10127200 can be followed below.

Structures can show the parent of a compound that is named as a salt.

The test system of this experiment is 786-O. As to the kind of experiment: Euclidean distance of Cell Painting phenotypic profile (signed KS, 77 features) to DMSO centroid (dimensionless distance); 5 or 10 uM (library dependent); higher = stronger phenotypic change vs DMSO (phenoactivity). To be noted: 48 h. The procedure, abridged:
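Five cancer lines and a healthy fibroblast line received library compounds at 10 or 5 uM (library-dependent, 0.1% DMSO final) for 48 h. Stained cells were imaged confocally at 20X (9 fields/well). Harmony extracted 77 features, each scored as a signed Kolmogorov-Smirnov statistic against same-plate vehicle wells. Profiles were plate-position corrected, correlation-weighted and replicate-averaged at the top dose. Phenoactivity is the Euclidean distance from each profile to the median vehicle profile.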
`COc1c(C)c2c(c(O)c1C/C=C(\C)CCC(=O)OCCN1CCOCC1)C(=O)OC2` [Mycophenolate Mofetil] yielded an Euclidean distance of 2.59.

The compound `C[C@@H]1C[C@H]2[C@@H]3C[C@H](F)C4=CC(=O)C=C[C@]4(C)[C@@]3(F)[C@@H](O)C[C@]2(C)[C@@]1(O)C(=O)CO` [Flumethasone] had an Euclidean distance of 1.24.

In turn, `CN(C)Cc1cccc(N=C(c2ccccc2)c2c(O)[nH]c3cc(C(=O)N(C)C)ccc23)c1` returned an Euclidean distance of 0.777.

In the case of `NC(=O)c1ncn([C@@H]2O[C@H](CO)[C@@H](O)[C@H]2O)c1N` [Acadesine], the Euclidean distance was 1.

In turn, `CCN(CC)CCOC(=O)C(c1ccccc1)c1ccccc1` [Adiphenine HCl] gave an Euclidean distance of 1.67.

Take `c1ccc(C2CN3CCSC3=N2)cc1` (single isomer, unassigned; (-)) [(-)-Tetramisole]: the Euclidean distance came out at 1.24.

`NCCCCCC(=O)O` gave an Euclidean distance of 0.84.

In turn, `NC(=O)[C@@H]1CSSCCC(=O)N[C@@H](CCCCN=C(N)N)C(=O)NCC(=O)N[C@@H](CC(=O)O)C(=O)N[C@@H](Cc2c[nH]c3ccccc23)C(=O)N2CCC[C@H]2C(=O)N1` [Eptifibatide Acetate] showed an Euclidean distance of 1.66.

In turn, `C[C@@H]1CN(CC(=O)Nc2ccc3c(c2)Cc2cccc(-c4cc(=O)cc(N5CCOCC5)o4)c2S3)C[C@H](C)O1` came in with an Euclidean distance of 1.16.

Turning to `N=c1ccn2c(n1)O[C@H]1[C@H](O)[C@@H](CO)O[C@H]12` [Cyclocytidine HCl], the Euclidean distance turned out to be 3.43.

In the case of `CC(C)[C@H](O)C(=O)N[C@@H](C)C(=O)N[C@@H]1C(=O)N(C)CCc2ccccc21`, the Euclidean distance came to 1.12.

Regarding `Cc1ccc2c(=O)c3cccc(CC(=O)O)c3oc2c1C` [DMXAA (Vadimezan)], the Euclidean distance turned out to be 2.33.

For the compound `CCc1c(C(=O)NCCc2ccc(N3CCCCC3)cc2)[nH]c2ccc(Cl)cc12`, the Euclidean distance came out at 1.69.

On to `CC(C)C[C@@H](C(=O)N[C@H](C(=O)OC1CCCC1)c1ccccc1)[C@H](O)C(=O)NO` [Tosedostat (CHR2797)], for which the Euclidean distance is 0.679.

`C=CCn1c(=O)c2cnc(Nc3ccc(N4CCN(C)CC4)cc3)nc2n1-c1cccc(C(C)(C)O)n1` registered an Euclidean distance of 3.28.

As for `Cc1cc(NC(=O)Nc2ccc(N(C)C)cc2)c2cc(F)cc(F)c2n1`, the Euclidean distance is 0.716.

In turn, `COc1ccc2cc(C(=O)O)ccc2c1` [6-Methoxy-2-naphthoic acid] showed an Euclidean distance of 0.861.

In turn, `CCCCOc1c(C(=O)c2c(F)cc(C)cc2F)c[nH]c2nncc1-2` yielded an Euclidean distance of 1.55.

The compound `O=C(NOCC(O)CO)c1cc(Br)c(F)c(F)c1Nc1ccc(I)cc1F` (stereo unspecified) registered an Euclidean distance of 1.97.

`CCOC(=O)[C@H](CCc1ccccc1)N[C@H]1CCCN2CCC[C@@H](C(=O)O)N2C1=O` [Cilazapril Monohydrate]: the Euclidean distance was determined as 1.14.

As for `CCC(=O)O[C@]1(C(=O)CCl)[C@@H](C)C[C@H]2[C@@H]3CCC4=CC(=O)C=C[C@]4(C)[C@@]3(F)[C@@H](O)C[C@@]21C` [Clobetasol propionate], the Euclidean distance came out at 1.31.

`Clc1ccc(C2(c3ccc(-c4cn[nH]c4)cc3)CCNCC2)cc1` yielded an Euclidean distance of 2.95.

Take `COc1cc(NS(=O)(=O)c2ccc(N)cc2)nc(OC)n1` [Sulphadimethoxine]: the Euclidean distance was determined as 1.31.

As for `Nc1cccc(-c2cc3c(Oc4cccc(O)c4)ncnc3[nH]2)c1`, the Euclidean distance worked out at 1.73.

On to `C=CCc1cc(OC)c(O)c(C(=O)NCCO)c1` [Alibendol], for which the Euclidean distance amounted to 2.26.

`NS(=O)(=O)c1cc2c(cc1Cl)NCNS2(=O)=O` [Hydrochlorothiazide] registered an Euclidean distance of 1.82.

`CCCc1nc2c(C)cc(-c3nc4ccccc4n3C)cc2n1Cc1ccc(-c2ccccc2C(=O)O)cc1` [Telmisartan] registered an Euclidean distance of 1.83.

The compound `CCCNC(=O)Nc1ccc(Oc2ncnc3cc(OC)c(OC)cc23)cc1Cl` displayed an Euclidean distance of 0.633.

In turn, `COc1cc(Nc2nc3ccccc3nc2NS(=O)(=O)c2ccc(NC(=O)c3ccc(C)c(OC)c3)cc2)cc(OC)c1` gave an Euclidean distance of 0.677.

With `C[C@@]1(c2cc(-c3cncnc3)c(F)cc2F)CCSC(N)=N1`, the Euclidean distance was found to be 2.11.

For `CCCCCCCCCCCCc1ccc(S(=O)(=O)Nc2nncs2)cc1`, the Euclidean distance worked out at 1.69.

`Cc1ccc(-n2nc(C(C)(C)C)cc2NC(=O)Nc2ccc(OCCN3CCOCC3)c3ccccc23)cc1` [BIRB 796 (Doramapimod)] had an Euclidean distance of 1.54.

As for `O=S(=O)(NCCNC/C=C/c1ccc(Br)cc1)c1cccc2cnccc12`, the Euclidean distance came out at 2.02.

Compound `CCOC(=O)CCNc1cc(N2CCc3ccccc3CC2)nc(-c2ccccn2)n1` displayed an Euclidean distance of 2.

Consider `NC(=O)Nc1cc(-c2cccc(F)c2)sc1C(=O)N[C@H]1CCCNC1`, for which the Euclidean distance worked out at 3.38.

In turn, `CNC(=O)CN(CCN(CCN(CC(=O)[O-])CC(=O)NC)CC(=O)[O-])CC(=O)[O-].[Gd+3]` [Gadodiamide] registered an Euclidean distance of 0.953.
